Results taken from PubChem BioAssay (NCI).
Values joined by “and” are separate entries in the source; they are usually repeats but may differ in a detail not shown here. Equal values may be shown once. The panel holds about 83,000 compounds, 20% with a hit somewhere; the sample as a whole holds those more often.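 How to read the values: 0–100, growth inhibition (40 = 60% inhibited); 0, no net growth; -100 to 0, cell death (-40 = 40% of starting cells died; -100 = all dead).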 Active and inactive are the calls of the source. Rule for the calls: active = growth percent below 10; inactive = the rest.

Tested on: HL-60(TB) leukemia
Assay: NCI-60 one-dose screen, 48 h (100 = growth as untreated, 0 = no growth, -100 = all killed)
Details: 10 µM unless noted

SMILES | growth
c1ccc(C(NC2CC3CCC2C3)c2ccccc2)cc1 (stereo unspecified) | 100% (inactive)
O=C(NCCCN1CCOCC1)c1cccc(N2C(=O)/C(=C/c3ccc(F)cc3)SC2=S)c1 | 99.6% (inactive)
O=C(CCCCC(=O)N/N=C\c1ccccc1O)N/N=C\c1ccccc1O | 4.44% (active)
COc1cc2c(c(OC)c1OC)-c1ccc(OC)c(=O)cc1[C@@H](NC(=O)CCl)CC2 | -7.51% (active)
CCC1(C(N)=O)CC2C=CC1CC2 (stereo unspecified) | 110% (inactive)
COc1cc(/C=C/C(=O)c2c(C)nc3ccccc3c2C)ccc1OCCCN1CCN(C(=O)c2ccco2)CC1 | 74.7% (inactive)
CCN1CCN(CCNc2nccc(-c3c(-c4cccc(O)c4)nc4sccn34)n2)S1(=O)=O | 64% (inactive) and 91.9% (inactive)
O=C(OCc1ccc2c(Cl)cc(Cl)c(O)c2n1)n1cncn1 | 17.7% (inactive)
CCn1cnc(C[C@H](NC(=O)[C@H](CCCCNC(=O)Nc2cc(C(F)(F)F)cc(C(F)(F)F)c2)NC(=O)Nc2cc(C(F)(F)F)cc(C(F)(F)F)c2)C(=O)OC)c1 | -48.7% [100 µM] (active)
COc1ccc(C2=Nc3c/c(=C\c4c(O)[nH]c5ccc(Cl)cc45)ccc3=N2)cc1 | 6.79% (active)
Cc1ccc(S(=O)(=O)Nc2ccc(Cl)cc2)cc1 | 119% (inactive)
Cn1ncc2c(Nc3ccc(O)cc3)nc(Cl)nc21 | 95.1% (inactive)
Cn1cnc([N+](=O)[O-])c1Sc1nc(N)nc2nc[nH]c12 | 59.9% (inactive)
COc1cnc2c(c1)C(=O)c1c-2n(CCCN2CCCC2)c(=O)c2cc([N+](=O)[O-])ccc12 | -24.9% (active)
O=C(OCc1ccc2cccc(O)c2n1)N1CCN(C(=O)c2cc3cc(F)ccc3[nH]2)CC1 | -35.8% (active)
Cc1ccc(/C=C2\Oc3cc(OCC(=O)c4ccc(Cl)cc4)ccc3C2=O)cc1 | 50.7% (inactive)
COc1ccc(CCN2C(=O)CCC3=C2CCCC3=O)cc1OC | 107% (inactive)
Nc1nc2ccc(-c3nc4ccc5[nH]ncc5c4c4c3CCCC4)cc2s1 | 94.7% (inactive)
Cc1cc(=O)[nH]c2c(C#N)cnn12 | 106% (inactive)
Cc1c(-n2nnc(-c3nc4ccccc4s3)c2N)c(=O)n(-c2ccccc2)n1C | 99.2% (inactive)
O=C1Nc2ccccc2/C1=C\c1nc(C2CCN(S(=O)(=O)c3ccc(F)cc3)CC2)n2ccccc12 | 92.3% (inactive)
CC(C)(C)c1cc(-c2nc3ccc(N4CCN(S(C)(=O)=O)CC4)cc3[nH]2)cc(C(C)(C)C)c1O | 90.2% (inactive)
CCCCCn1sc(=O)n(Cc2ccc(CNC(=O)C(C)c3ccc(CC(C)C)cc3)cc2)c1=O (stereo unspecified) | 102% (inactive) and -34.5% (active)
Nc1nc(=S)c2ncn(C3OC(CO)C(O)C3O)c2[nH]1 (stereo unspecified) | 96.4% (inactive) and 21.3% (inactive)
CCCCCCCCCCCCCCCCC(Br)C(=O)O (stereo unspecified) | 111% (inactive)
Cn1c(-c2nonc2NC(=O)c2ccc(F)cc2)nc2ccccc21 | -30.1% (active)
